The values below come from publication PMC8384837, “Expanding the binding specificity for RNA recognition by a PUF domain”.

The target of the experiment is PUM1 PUF domain R5-GRL (Homo sapiens, UniProt Q14671 828-1176, C1007G;Q1011L). In words: yeast three-hybrid, YBZ-1, SC-Leu-His + 0.5 mM 3-AT, 4 days. The following applies: tags: N-Gal4 AD-HA kept; label: inside an RPR1-promoter hybrid RNA with tandem MS2 sites; ssRNA. In outline: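 A centromeric plasmid in strain YBZ-1 co-expressed Pumilio-1 PUF domain libraries, randomized at the three base-contacting residues of each repeat, with matching RNA elements; the strain carries a LexA–MS2 coat fusion and a HIS3 reporter. After four days on SC-Leu (input) or SC-Leu-His + 0.5 mM 3-AT (selection), the repeat regions were PCR-amplified and Illumina-sequenced. The interaction score is the log change in variant frequency from input to selection, using log2 and a pseudocount of 1 where absent.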
Sequence of PUM1 PUF domain R5-GRL (Q14671 828-1176 C1007G/Q1011L): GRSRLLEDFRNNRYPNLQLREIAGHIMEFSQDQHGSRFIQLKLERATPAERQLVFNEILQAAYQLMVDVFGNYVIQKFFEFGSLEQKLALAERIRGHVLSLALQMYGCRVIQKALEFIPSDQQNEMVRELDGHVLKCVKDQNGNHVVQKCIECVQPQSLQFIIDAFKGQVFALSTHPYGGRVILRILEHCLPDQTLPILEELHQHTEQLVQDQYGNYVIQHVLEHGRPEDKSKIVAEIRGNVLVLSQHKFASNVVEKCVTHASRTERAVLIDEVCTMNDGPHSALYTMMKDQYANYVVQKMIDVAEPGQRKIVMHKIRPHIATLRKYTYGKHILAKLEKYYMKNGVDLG
Turning to “GGCUAGAACUAGUGGAUCCCCCGGCGCCCGGCGGCUCGAGCCCGGGUAAGUGUGAAUAGUCUGCAUGCCGCCGGGCGCCAUGCCUGCAGGUCGACUCUAGAAAACAUG”, the binding signal is 1.44 log2 enrichment (interaction score).
Consider “GGCUAGAACUAGUGGAUCCCCCGGCGCCCGGCGGCUCGAGCCCGGGUAAGUGUAAAUAGUCUGCAUGCCGCCGGGCGCCAUGCCUGCAGGUCGACUCUAGAAAACAUG”, for which the binding signal was 3.74 log2 enrichment (interaction score).
Consider “GGCUAGAACUAGUGGAUCCCCCGGCGCCCGGCGGCUCGAGCCCGGGUAAGUGUUAAUAGUCUGCAUGCCGCCGGGCGCCAUGCCUGCAGGUCGACUCUAGAAAACAUG”, for which the binding signal was 2.5 log2 enrichment (interaction score).
